A short description of experiment [1]: qHTS assay for small molecule agonists of the p53 signaling pathway (AID 651631; calls by dose curve; further: nearly all actives have a fitted effect of over 15% in size). The gist of the method: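 We treat p53RE-bla HCT-116 cells with compounds for 16 h at 37 °C, add LiveBLAzer B/G FRET substrate for 2 h at room temperature, and measure fluorescence intensity.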
(In qHTS, concentration-response curves come from the screen itself.)

The nature of experiment [2]: qHTS assay for small molecules that induce genotoxicity in human embryonic kidney cells expressing luciferase-tagged ATAD5 (AID 651632). Further: nearly all actives have a fitted effect of over 15% in size. The gist of the method:
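Reporter cells (HEK293T) express luciferase-tagged ATAD5, a protein that accumulates after DNA damage. Treat 16 hr at 37C/5% CO2, add Amplite, wait 30 min at RT, and read luminescence.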

Experiment [3] can be described thus: qHTS assay for small molecules that induce genotoxicity in human embryonic kidney cells expressing luciferase-tagged ATAD5 - cell viability (AID 651634; calls by dose curve; further: nearly all actives have a fitted effect of over 25% in size). In short, it runs like this: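 Seeding of 2,000 HEK293T ATAD5-luciferase cells per well preceded pin-tool compound transfer. Plates sat 15.5 hr at 37C under 5% CO2, then fluorescence was read after 30 min with CellTiter-Fluor.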

Experiment [4] can be described thus: qHTS assay for small molecule disruptors of the mitochondrial membrane potential - cell viability (AID 720634; calls by dose curve;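 further: human HepG2 liver cancer cells; series mostly up to about 83 µM; nearly all actives have a fitted effect of over 20% in size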). The gist of the method:
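Measuring cytotoxicity alongside mitochondrial potential, the screen quantified ATP by luminescence in HepG2 cells after 1 hr compound incubation and a 30 min room-temperature CellTiter-Glo step.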

Experiment [5] can be described thus: qHTS assay to test for compound auto fluorescence at 590 nm (red) in HepG2 cells (AID 720674). In short, it runs like this: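 Compound auto-fluorescence is scored relative to Rose Bengal sodium, measured at 540/590 nm in live HepG2 cultures after 1 hr compound contact (37 C, 5% CO2).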
Experiment [6] in a line: qHTS assay to test for compound auto fluorescence at 535 nm (green) in HepG2 cells (AID 720675).
Experiment [7] in a line: qHTS assay to test for compound auto fluorescence at 460 nm (blue) in HEK293 cells (AID 720678). The gist of the method:
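Measured: blue fluorescence (Ex 405/Em 460 nm) of compound-treated HEK293 cells, incubated overnight at 37C with 5% CO2 and scaled to triamterene equivalents.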

The nature of experiment [8]: qHTS assay to test for compound auto fluorescence at 590 nm (red) in HEK293 cells (AID 720679). In short, it runs like this: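 Using HEK293 cells at 2,000 per well, the screen added 23 nL of each compound after cell attachment and incubated overnight (37C, 5% CO2). The plate reader then captured red-label fluorescence, Ex/Em 540/590nm.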
Experiment [9] in a line: qHTS assay to test for compound auto fluorescence at 535 nm (green) in HEK293 cells (AID 720680).
Experiment [10] can be described thus: qHTS assay to test for compound auto fluorescence at 460 nm (blue) in HEK293 cell free culture (AID 720681). In short, it runs like this:
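Test compounds were pinned into cell-free culture medium (DMEM with 10% FBS) and fluorescence was read directly at Ex/Em 405/460 nm. Signals were expressed as fluorescence equivalents of triamterene, with DMSO vehicle as control.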

A short description of experiment [11]: qHTS assay to test for compound auto fluorescence at 535 nm (green) in HEK293 cell free culture (AID 720682). The gist of the method: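 Green-channel intensity (Ex/Em 485/535 nm) was recorded from compound-treated wells containing only DMEM with 10% FBS. Fluorescein provided the equivalency standard.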
A short description of experiment [12]: qHTS assay to test for compound auto fluorescence at 590 nm (red) in HEK293 cell free culture (AID 720683). The gist of the method:
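Tox21 10K library compounds were pinned into cell-free DMEM with 10% FBS and fluorescence was read at excitation 540 nm. Activity is expressed as Rose Bengal sodium equivalency.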

A short description of experiment [13]: qHTS assay to test for compound auto fluorescence at 590 nm (red) in HepG2 cell free culture (AID 720684). The gist of the method:
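Red fluorescence (540 nm excitation, 590 nm emission) was measured after compound transfer into cell-free MEM supplemented with 10% FBS. Values are equivalencies against Rose Bengal sodium.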

Experiment [14] can be described thus: qHTS assay to test for compound auto fluorescence at 460 nm (blue) in HepG2 cell free culture (AID 720685). The gist of the method: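 Compound (23 nL) or DMSO pinned into cell-free MEM with 10% FBS; blue fluorescence read at 405/460 nm excitation/emission, expressed as auto-fluorescence equivalency to triamterene.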
Experiment [15] can be described thus: qHTS assay to test for compound auto fluorescence at 535 nm (green) in HepG2 cell free culture (AID 720686).
A short description of experiment [16]: qHTS assay to test for compound auto fluorescence at 460 nm (blue) in HepG2 cells (AID 720687). The gist of the method:
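Cells (2,000/well in MEM with 10% FBS) attached overnight at 37 C, then were exposed to compound or DMSO for 1 hr at 37 C, 5% CO2. Fluorescence read at Ex/Em 405/460 nm, expressed as triamterene-equivalent signal.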

The target of experiment [17] is Glucocorticoid receptor (Homo sapiens) (UniProt P04150). In words: qHTS assay to identify small molecule agonists of the glucocorticoid receptor (GR) signaling pathway (AID 720691; active means well fitted activation curve with a large enough effect in the signal ratio in the repeat runs, not every such curve was filed as active; the % refers to the signal ratio; further: potency means the concentration at half of the fitted maximal effect). The gist of the method: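 Reporter read-out: fluorescence intensity following 2 h room-temperature LiveBLAzer B/G FRET substrate loading. Prior step: GR-bla HeLa cells held 4 h, then treated 18 h at 37 C.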
Chain of Glucocorticoid receptor (Homo sapiens) (P04150 whole entry, looked up): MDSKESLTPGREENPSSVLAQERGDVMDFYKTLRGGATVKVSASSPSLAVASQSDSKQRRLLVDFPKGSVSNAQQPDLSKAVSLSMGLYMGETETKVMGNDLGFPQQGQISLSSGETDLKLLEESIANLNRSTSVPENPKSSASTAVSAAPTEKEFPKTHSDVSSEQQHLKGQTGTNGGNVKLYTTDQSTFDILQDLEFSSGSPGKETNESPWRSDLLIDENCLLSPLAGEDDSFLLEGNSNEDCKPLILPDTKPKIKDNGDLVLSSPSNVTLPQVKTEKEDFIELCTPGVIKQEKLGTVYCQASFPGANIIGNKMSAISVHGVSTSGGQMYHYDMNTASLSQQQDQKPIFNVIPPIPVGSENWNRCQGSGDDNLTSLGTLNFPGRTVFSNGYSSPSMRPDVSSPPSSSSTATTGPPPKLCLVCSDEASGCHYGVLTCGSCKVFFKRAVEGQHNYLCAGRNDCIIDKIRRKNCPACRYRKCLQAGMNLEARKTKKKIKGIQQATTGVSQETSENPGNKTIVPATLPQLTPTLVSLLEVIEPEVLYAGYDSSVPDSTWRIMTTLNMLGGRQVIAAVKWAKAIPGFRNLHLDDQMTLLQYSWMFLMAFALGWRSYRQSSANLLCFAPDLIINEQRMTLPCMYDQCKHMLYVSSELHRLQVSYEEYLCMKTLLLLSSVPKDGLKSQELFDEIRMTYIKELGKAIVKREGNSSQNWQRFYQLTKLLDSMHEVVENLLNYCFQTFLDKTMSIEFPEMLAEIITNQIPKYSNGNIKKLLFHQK

For experiment [18] the target is unchanged. The experiment can be described thus: qHTS assay to identify small molecule antagonists of the glucocorticoid receptor (GR) signaling pathway (AID 720692; active means well fitted inhibition curve with a large enough effect in the signal ratio in the repeat runs, not every such curve was filed as active; the % refers to the signal ratio). The gist of the method: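 Dexamethasone (5 nM final) stimulated a stably integrated GRE-beta-lactamase reporter in HeLa cells during 18 h co-incubation with compounds; signal was quantified as fluorescence intensity of B/G FRET substrate after 2 h.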

Experiment [19] in a line: qHTS assay for small molecule agonists of the p53 signaling pathway - cell viability (AID 651633; calls by dose curve;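 further: p53RE-bla HCT reporter cells with a stable beta-lactamase p53 reporter; series mostly up to about 83 µM; nearly all actives have a fitted effect of over 30% in size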). In short, it runs like this: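 p53RE-bla cells, seeded at 4,000 per well and rested 5 h at 37 C/5% CO2, received compounds in DMSO for 16 h at 37 C. CellTiter-Glo was then added, and luminescence was read after 30 min at room temperature to gauge cytotoxicity.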
The nature of experiment [20]: qHTS assay for small molecule disruptors of the mitochondrial membrane potential (AID 720635). Further: potency means the concentration at half of the fitted maximal effect. The gist of the method:
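HepG2 cells (2,000/well) attached overnight at 37C, then took compound for 1 hr at 37C, 5% CO2. Mito-MPS dye was added for 30 min; fluorescence was read at 490/535 nm (monomers) and 540/590 nm (aggregates).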

This note sets out measurements from PubChem BioAssay (Tox21).

“And” between values parts separate entries of the source, which are not always exact repeats. Identical values can stand only once. Values without a mark were called inactive. Inconclusive results are not listed. The source made the active and inactive calls. Unless noted, the call rests on the fitted dose curve; in most records, active means well fitted curve in the direction sought with a large enough effect in the repeat runs; inconclusive means weak or mixed curves; inactive means no such curve, though single readings can be large; an effect the other way counts as inactive or inconclusive.

`CC(C)(C)NCC(O)c1ccccc1Cl` (centres undefined): the Potency result in experiment [1], in experiment [2], in experiment [3], in experiment [4], in [17] and in experiment [18] was “inactive” in each case. For the same molecule, the call in experiment [5], in [6], in experiment [7], in [8], in experiment [9] and in experiment [10] was inactive. Further, the molecule was classed as inactive in [11], in experiment [12], in experiment [13], in experiment [14], in experiment [15] and in experiment [16].
For the molecule `CC(C)(C)OOC(C)(C)CCC(C)(C)OOC(C)(C)C`, the Potency result in [1], in experiment [19], in [3], in experiment [4], in experiment [20] and in experiment [18] was “inactive” in each case. In addition, the outcome in experiment [5], in experiment [6], in experiment [7], in experiment [8], in [9] and in experiment [10] was inactive. In addition, the call in experiment [11], in experiment [13], in experiment [14], in [15] and in experiment [16] was inactive.
As for `CCCCCl`, the Potency entry in [1], in [19], in [3], in experiment [4] and in [18] was “inactive” in each case. The molecule was classed as inactive in [5], in [7], in experiment [8], in experiment [9], in experiment [10] and in [11]. The molecule was called inactive in [12], in experiment [13], in experiment [14], in experiment [15] and in experiment [16].
Take `CCOC(=O)c1cn2nc(OP(=S)(OCC)OCC)cc2nc1C`: the Potency result in experiment [1], in experiment [2], in experiment [3], in experiment [17] and in experiment [18] was “inactive” in each case. Besides, the call in experiment [5], in [6], in experiment [7], in experiment [8], in experiment [9] and in experiment [10] was inactive. Also, the molecule was classed as inactive in experiment [11], in [12], in [13], in experiment [14], in experiment [15] and in experiment [16].
Regarding `CCCCC(CC)COC(=O)c1c(Br)c(Br)c(Br)c(Br)c1C(=O)OCC(CC)CCCC` (centres undefined), the Potency result in experiment [1], in [2], in experiment [3] and in experiment [18] was “inactive” in each case. Further, the molecule was called inactive in [5], in experiment [6], in [7], in experiment [8], in experiment [9] and in experiment [10]. The call in experiment [11], in experiment [12], in experiment [13], in [14], in [15] and in experiment [16] was inactive. For the same molecule, the Potency in experiment [17] was 33.8 µM (active).
On to `COc1cc(CC(C)N)c(OC)cc1Br` (centres undefined), for which the Potency entry in experiment [1], in experiment [2], in experiment [3], in experiment [4] and in experiment [20] was “inactive” throughout. For the same molecule, the molecule was classed as inactive in experiment [5], in experiment [6], in experiment [7], in [8], in experiment [9] and in experiment [10]. For the same molecule, the outcome in [11], in experiment [12], in experiment [13], in [14], in experiment [15] and in experiment [16] was inactive.
Regarding `CN(C)C(=O)Nc1cccc(OC(=O)NC(C)(C)C)c1`, the Potency entry in experiment [1], in experiment [2], in [20] and in [18] was “inactive” each time. Moreover, the molecule was classed as inactive in [5], in experiment [6], in [7], in experiment [8], in experiment [9] and in experiment [10]. Moreover, the outcome in [11], in [12], in experiment [13], in experiment [14], in experiment [15] and in experiment [16] was inactive.
As for `O=S(=O)(Cl)Cl`, the Potency entry in experiment [1], in experiment [2], in experiment [3], in experiment [4], in experiment [20] and in [17] was “inactive” in each case. The molecule was classed as inactive in experiment [5], in experiment [6], in [7], in experiment [8], in experiment [9] and in experiment [10]. Moreover, the molecule was classed as inactive in [11], in experiment [12], in experiment [13], in experiment [14], in experiment [15] and in experiment [16].
As for `C1CCNCC1`, the Potency result in experiment [1], in experiment [2], in experiment [4] and in [20] was “inactive” in each case. Moreover, the outcome in [5], in [6], in experiment [7], in [8], in experiment [9] and in [10] was inactive. Also, the call in experiment [11], in [12], in experiment [13], in [14], in [15] and in [16] was inactive.
In the case of `c1ccc2c(c1)-c1cccc3cccc-2c13`, the Potency result in experiment [1] and in experiment [19] was “inactive” in each case. The Potency in [20] is 61.7 µM (active) and 61.1 µM (active). The call in experiment [5], in [6], in [7], in [8], in experiment [9] and in experiment [10] was inactive. Further, the result in [11], in [12], in [13], in [14], in experiment [15] and in experiment [16] was inactive.
Regarding `C=CCOCC1CO1` (centres undefined), the Potency result in experiment [1], in experiment [2], in experiment [19] and in [17] was “inactive” each time. Also, the molecule was called inactive in experiment [5], in experiment [7], in [8], in [9], in experiment [10] and in experiment [11]. In addition, the call in experiment [12], in [13], in experiment [14], in experiment [15] and in experiment [16] was inactive.
Regarding `CC(C)(C#N)C(C)(C)C#N`, the Potency entry in experiment [1], in [2], in experiment [3] and in [20] was “inactive” throughout. Moreover, the molecule was classed as inactive in experiment [5], in experiment [6], in experiment [7], in experiment [8], in [9] and in experiment [10]. For the same molecule, the molecule was called inactive in [11], in experiment [13], in experiment [14], in [15] and in experiment [16].
As for `C=CCc1ccc(OC(=O)Cc2ccccc2)c(OC)c1`, the Potency entry in experiment [1], in experiment [2], in experiment [3], in [4], in experiment [20] and in [18] was “inactive” each time. Further, the result in experiment [5], in [6], in experiment [7], in experiment [8], in experiment [9] and in experiment [10] was inactive. For the same molecule, the result in [11], in experiment [12], in experiment [13], in experiment [14], in [15] and in experiment [16] was inactive.
With `Nc1cccc2ccccc12`, the Potency result in [1], in experiment [19] and in experiment [4] was “inactive” each time. The molecule was called inactive in experiment [5], in experiment [6], in experiment [7], in experiment [8], in experiment [9] and in experiment [10]. Further, the call in experiment [11], in [13], in [14], in experiment [15] and in experiment [16] was inactive.
